# Experimental data taken from PubChem BioAssay AID2061324 (National Center for Advancing Translational Sciences (NCATS), 2025).
# Records with an inconclusive call do not appear. Calls of active or inactive are those of the source. The call rests on the fitted dose curve; in most records, active means well fitted inhibition curve with a large enough effect; inconclusive means small, poorly fitted or top-dose-only effect; inactive means flat fitted curve, though single readings scatter.
# Assay: Identification of antibody-drug conjugate (ADC) payloads which are substrates of ATP-binding cassette drug efflux transporters: ABCG2-HEK293-pcDNA cell line
# Details: ABCG2-HEK293 transfected cells viability, CellTiter-Glo, 48 h
# Description: Antibody-drug conjugates (ADCs) feature an antibody recognizing a specific protein joined to a potent toxic payload. Numerous antibody-drug conjugates have received FDA approval; however, clinical resistance arises. Resistance mechanisms include decreased expression or mutation of the antibody target, impaired payload release, or increased expression of ATP-binding cassette (ABC) efflux transporters associated with multidrug resistance. We therefore sought to characterize the interaction of ABC multidrug transporters with ADC payloads. We performed a high-throughput screen with 27 common ADC payloads using cells lines expressing ABC transporters P-glycoprotein (P-gp, encoded by ABCB1) or ABCG2 (encoded by ABCG2). Confirmatory assays were also performed using cells transfected to express P-gp, ABCG2, or MRP1 (encoded by ABCC1). Several commonly used ADC payloads were substrates of P-gp, including calicheamicin gamma1, monomethyl auristatin E, DM1, and DM4. All the pyrrolobenzodiazepines tested - SJG136, SGD-1882, SG2057, and SG3199 - were substrates of P-gp, ABCG2, and MRP1. […] These findings highlight the risk of transporter-mediated resistance with certain ADC payloads and underscore the importance of selecting payloads that evade ABC transporter recognition in future ADC development.
# HEK-293 cells were transfected with empty vector (pcDNA) or vector containing the human ABCB1 (MDR-19), ABCG2 (R-5), or ABCC1 gene (MRP1) and were maintained in EMEM with 2 mg/mL G418 added to maintain transporter expression. The HeLa derivative KB-3-1 and the P-gp overexpressing KB-8-5-11 subline were maintained in DMEM; KB-8-5-11 additionally received 100 ng/mL colchicine. H460 parental cells were obtained from the Division of Cancer Treatment and Diagnosis Tumor Repository, National Cancer Institute at Frederick, MD and were cultured in RPMI. The ABCG2 expressing subline H460 MX20 was generated by selecting H460 cells in 20 nM mitoxantrone. Media in all cases was supplemented with 10% FBS and 1% penicillin-streptomycin. We explored 27 common ADC payloads, in two orthogonal, paired cell line sets-a drug selected and transfected set for each transporter--to identify substrates of the ABC transporters P-gp and ABCG2. Compounds were sourced from Levena Biopharma (San Diego, CA), Selleck Chem (Houston, TX), ChemieTek (Indianapolis, IN), or Microsource Discovery Systems (Gaylordsville, CT). Screening was performed as previously described. Briefly, cells were plated at a density of 500 cells/well in 1536 well plates with compounds added using a 1536-head pin tool (Kalypsys, San Diego CA). Cells were incubated with cytotoxic drugs and processed with CellTiter Glo reagent (Promega, Madison, WI) to determine viability after 48 hours. P-gp substrates were identified by comparing compound activity between paired sets of low-expressing (sensitive) and over-expressing (resistant) cell lines.
row,SMILES,Potency
1,CC[C@H](C)[C@H](NC(=O)[C@H]1CCCCN1C)C(=O)N(C)[C@H](C[C@@H](OC(C)=O)c1nc(C(=O)N[C@@H](Cc2ccccc2)C[C@H](C)C(=O)O)cs1)C(C)C,23.8 nM (active)
2,COc1cc2cc(C(=O)N3C[C@@H](CCl)c4c3cc(O)c3ccccc43)[nH]c2c(OC)c1OC,7.5 nM (active)
3,COc1cc2cc(c1Cl)N(C)C(=O)C[C@H](OC(=O)[C@H](C)N(C)C(=O)CCC(C)(C)S)[C@]1(C)OC1[C@H](C)C1C[C@@](O)(NC(=O)O1)[C@H](OC)/C=C/C=C(\C)C2 (some centres not stated),2.4 nM (active)
4,CC[C@@]1(O)C(=O)OCc2c1cc1n(c2=O)Cc2cc3ccccc3nc2-1,15 nM (active)
5,COc1cc2cc(c1Cl)N(C)C(=O)C[C@H](OC(=O)C(C)C)[C@]1(C)O[C@H]1[C@H](C)[C@@H]1C[C@@](O)(NC(=O)O1)[C@H](OC)C=CC=C(C)C2,1.1 nM (active)
6,CC[C@H](C)[C@@H]([C@@H](CC(=O)N1CCC[C@H]1[C@H](OC)[C@@H](C)C(=O)N[C@H](C)[C@@H](O)c1ccccc1)OC)N(C)C(=O)[C@@H](NC(=O)[C@H](C(C)C)N(C)C)C(C)C,9.5 nM (active)
7,COc1cc2cc(c1Cl)N(C)C(=O)C[C@H](OC(=O)[C@H](C)N(C)C(=O)CCS)[C@]1(C)OC1[C@H](C)C1C[C@@](O)(NC(=O)O1)[C@H](OC)/C=C/C=C(\C)C2 (some centres not stated),9.5 nM (active)
